SW480 rereplic: induces DNA re-replication in SW480 colon adenocarcinoma cells | SW480 DNA re-replication, Hoechst DNA content imaging, 48 h | Potency, µM (doses to about 46.1 µM), inactives show top-dose re-replication activation, most hits filed as activators | 1.8% of 340,000 active | AID 624297; also: % of control where 0% means no effect; nearly all actives have a fitted effect of over 55% in size
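First, 250 cells per well were seeded. Next, compound or vehicle (23 nL) was pinned in, plates sat 48 hr at 37 C. Finally Hoechst was added for 40 min before fluorescence scanning.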
KB-3-1 tox: KB-3-1 parental cell cytotoxicity | Potency, µM (series often up to 46.1 µM), hits mostly cytotoxic | KB-3-1 viability, CellTiter-Glo ATP luminescence, 72 h | 1.4% of 400,000 active; also: % is scaled to controls: 0 for no effect and ±100 for the full control effect; nearly all actives have a fitted effect of over 60% in size
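KB-3-1 parental drug-naive adenocarcinoma cells in DMEM/10% FBS, incubated 72 h at 37 C with pin-transferred compounds across a concentration series. Viability by CellTiter-Glo luminescence; concentration-response curves fitted after normalization.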
MCF10A rerep: DNA re-replication induction in MCF 10a cells; MCF 10A DNA re-replication, Hoechst nuclear intensity, 48 h; Potency, µM (highest dose often 46.1 µM), for inactives: at the highest dose activity, positive = re-replication, most hits filed as activators; 2.9% of 350,000 active; also: % of control where 0% means no effect; nearly all actives have a fitted effect of over 50% in size
KB-V1 cytotox: kills drug-selected multidrug resistant KB-V1 cells | KB-V1 MDR cells viability, CellTiter-Glo, 72 h | Potency, µM (series often up to 46.1 µM), usual class: cytotoxic | 3.4% of 400,000 active | AID 1347076; also: % is scaled to controls: 0 for no effect and ±100 for the full control effect; nearly all actives have a fitted effect of over 60% in size
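In this primary screen, KB-V1 cells overexpressing P-gp are incubated with library compounds (lowest to highest concentration) for 72 h at 37 degrees C before a luminescent ATP viability read.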
HT1080-NT tox: kills 2HG-producing HT-1080-NT fibrosarcoma cells; HT-1080-NT fibrosarcoma viability, CellTiter-Glo ATP luminescence, 48 h; Potency, µM (highest dose often 46.1 µM), without a hit: top-dose activity, negative = less viability, actives largely listed as cytotoxic; 1.6% of 360,000 active; AID 686970;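 also: NT is the 2HG producing partner of a matched IDH1 knockdown line; 0% = DMSO-treated cells and -100% = media-only wells without cells; nearly all actives have a fitted effect of over 55% in size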
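Viability by CellTiter-Glo luminescence after 48 h compound exposure at 37C of HT-1080-NT cells (750/well, RPMI, 5% FBS). % activity scaled between DMSO wells and medium-only wells, then curve-fitted and categorized by curve class.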
HT1080 IDH1KD tx: HT-1080 IDH1 knockdown cell toxicity (counter line); HT-1080 IDH1 knockdown viability, ATP luminescence, 48 h; Potency, µM (top dose mostly 46.1 µM), for the others: at the top dose activity, negative = toxicity, actives largely listed as cytotoxic; 2% of 360,000 active;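 also: 0% = DMSO wells and -100% = cell-free medium wells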
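% activity derives from luminescence (CellTiter-Glo), normalised to DMSO and no-cell wells. HT-1080-IDH1KD cells, 750/well, had 48 h compound exposure at 37 °C.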
* marks the source's active call; other numbers are inactive results; i = inactive; ? = inconclusive; . = no result given; [ ] = another dose, or the depositor's remark. Only some compounds are listed: those with a hit (about 8% of all), similar ones and a draw of the others. Calls follow the shape of the dose curve; as a rule, active = well fitted curve in the direction sought with a large enough effect; inconclusive = small, poorly fitted or top-dose-only effect, or another doubt; inactive = no such curve, though single readings can be large; an effect the other way counts as inactive or inconclusive. Potency is read from the fitted curve at half-maximal effect.

SMILES | SW480 rereplic | KB-3-1 tox | MCF10A rerep | KB-V1 cytotox | HT1080-NT tox | HT1080 IDH1KD tx
COc1ccc2ccccc2c1/C=N\NC(=O)c1cccnc1 | 3.66µM* | i | 18.4µM* | i | -1.9% | -15.2%
COC(=O)[C@@]12C[C@@H](CC(=O)NCc3ccc(OC)c(OC)c3)C(=O)N(Cc3cccc4ccccc34)C1=CCC(C)(C)C2 | . | i | . | 20.6µM* | ? | -28.1%
Cc1ccccc1S(=O)(=O)N1C[C@@H]2C(C(=O)C[C@@H]3C(=O)N(C)C(=O)[C@@H]32)[C@@H]1c1ccc(Cl)cc1 (stereo not given in full) | . | i | . | i | 0.4% | 0.2%
COc1cc(OC)c(N(C)C(=O)c2c(C)oc3ncnc(N4CCCCC4)c23)cc1Cl | . | i | . | i | . | .
O=[N+]([O-])c1cc(Br)c(O)c(/C=N/Nc2nnnn2-c2cccc3ccccc23)c1 | 13.8% | i | 4.11µM* | ? | ? | -16.9%
Cc1cccc(NC2=NC(C)(C)N=C(N)N2)c1 | 1.2% | 1.64µM* | -2.9% | i | 0.326µM* | 0.164µM*
COc1ccc(-c2noc(-c3ccc(N4CCC(C)CC4)c([N+](=O)[O-])c3)n2)cc1OC | . | i | . | ? | . | .
CCCCCCC(O)C/C=C/CCCCCCCC(=O)O (stereo not given) | -1.2% | . | ? | . | . | .
Cc1nn(Cc2c(Cl)cccc2Cl)c(Cl)c1/C=C/C(=O)OCC(=O)NCC(F)(F)F | -4.2% | i | -2.1% | i | 4.4% | 9.1%
O=C(c1[nH]c(C(F)(F)F)nc1-c1ccccc1)N1CCC(C(O)(c2ccccc2)c2ccccc2)CC1 | . | i | . | i | 1.2% | -18.9%
COc1ccccc1Nc1nnc(SCC(=O)N2CCCC2)s1 | -4.4% | i | 2.2% | 13µM* | 3.9% | 2.2%
CN(C)c1ccc(S(=O)(=O)N2CCCCC2)cc1NC(=O)CCNC(=O)c1ccc(Cl)cc1 | -1.2% | i | 4.1% | 20.6µM* | -0.7% | -2.2%
Cc1oc(-c2ccccc2F)nc1CN1CCC(C(=O)NCCc2ccccc2)CC1 | . | i | . | i | . | .
CCC(CC)c1nnc(NC(=O)C2CC(=O)N(c3ccc4c(c3)OCCO4)C2)s1 (stereo not given) | 2.2% | i | 5.0% | 20.6µM* | -6.3% | 11.1%
Cc1c(NC(=O)C(C)OC(=O)C23CC4CC(CC(Br)(C4)C2)C3)c(=O)n(-c2ccccc2)n1C (stereo not given) | -31.5% | ? | 1.46µM* | i | 10.9% | 11.2%
Cc1cc(NC(=O)CC2CCCC2)n(-c2nc3ccccc3[nH]2)n1 | -1.5% | ? | ? | 18.4µM* | ? | 18.4µM*
Cc1ccc2nc(C(F)(F)F)c(C#N)c(N)c2c1 | ? | ? | 3.26µM* | ? | ? | 10µM*
O=c1cc(-c2ccccc2)[nH]n1-c1nc2ccccc2[nH]1 | ? | ? | -1.7% | ? | 11.2µM* | 12.6µM*
COc1cc(NC(=O)c2ccc(F)cc2)c(OC)cc1Cl | -11.7% | i | 8.7% | i | -5.9% | -10.9%
O=C(CSc1n[nH]c(=O)[nH]c1=O)N/N=C/c1ccccc1O | 1.5% | i | -1.3% | i | 19.2% | 14.9%
CN1CCC(=NNC(=O)c2cc(-c3ccc(Cl)cc3)n[nH]2)CC1 | -51.9% | i | 18.4µM* | i | ? | ?
COc1ccc(C(C)=O)cc1CC1(C)C(=O)Nc2ccc(-c3ccccc3OC)cc21 (stereo not given) | . | i | . | i | -2.3% | -21.3%
CCCOC(=O)c1ccc(NC(=O)c2nc3nc(C)cc(C)n3n2)cc1 | -13.9% | i | -5.2% | ? | 18.1% | 20.7%
CCCNC(=O)C/C(C)=N/NC(=O)COc1ccc(C)cc1Br | -4.7% | i | 3.8% | ? | 5.9% | 3.2%
Cn1c(CC2C(=O)Nc3ccc(Br)cc32)nc2ccccc2c1=O (stereo not given) | -1.3% | ? | ? | 10.3µM* | ? | -27.2%
SMILES | SW480 rereplic | KB-3-1 tox | MCF10A rerep | KB-V1 cytotox | HT1080-NT tox | HT1080 IDH1KD tx
CC(C)CC(=O)Nc1ccc(C(=O)COC(=O)Cc2n[nH]c(=O)c3ccccc23)cc1 | 3.0% | i | 5.4% | ? | -0.4% | -0.2%
CCCN1CNc2c(c(=O)[nH]c(=S)n2CCC(C)C)C1 | . | . | . | . | -0.2% | 9.3%
CCOC(=O)N1CCC(NC(=O)c2ccc3c(c2)N(C)C(=O)/C(=C/c2cccc(OC)c2)S3)CC1 | 2.0% | i | ? | i | -1.0% | -0.7%
COc1ccc(C2CC(=O)C=C(NCc3ccccc3)C2)cc1 (stereo not given) | ? | ? | ? | ? | 23.1µM* | 18.4µM*
CCc1ccc(N2C(=O)C3CCCN3C2=S)cc1 (stereo not given) | 1.7% | i | 3.0% | i | 26.3% | 13.8%
Cc1ccc(NNC(=O)c2ccno2)c(C)c1 | 11.7% | i | ? | i | 5.8µM* | 7.31µM*
CC1(C(=O)Nc2cccc(OC(F)(F)F)c2)Cc2c(-c3ccc4c(c3)OCO4)ccnc2O1 (stereo not given) | . | ? | . | i | ? | 16.4µM*
CCCCN(CC)CCNC(=O)Cn1cnc2sc(C)c(S(=O)(=O)N3CCN(c4ccccc4OC)CC3)c2c1=O | . | i | . | ? | . | .
COc1ccc(CC(N)c2csc(NC(=O)c3cccc(OC(F)(F)F)c3)n2)cc1 (stereo not given) | . | ? | . | ? | 20.6µM* | 20.6µM*
Nc1nc(COC(=O)C2CCN(C(=O)c3ccc(Cl)cc3)CC2)nc(Nc2ccccc2)n1 | -15.1% | i | 4.9% | i | -9.0% | -1.9%
COc1ccc2c(ccc[n+]2CC(=O)c2ccc(C)cc2)c1 | 2.4% | ? | 5.3% | i | 0.5% | -25.8%
CS(=O)(=O)N(CC(=O)N1CCOCC1)c1cccc(Cl)c1 | . | i | . | i | 0.5% | -6.2%
COC(=O)c1c(-c2ccsc2)sc2ccc(-c3cc(OC)c(OC)c(OC)c3)cc12 | -18.5%[9.22 µM] | i | 1.0% | i | -10.2% | 0.1%
O=C(O)COc1ccccc1/C=N/NC(=O)/C(=C\c1ccc2c(c1)OCO2)NC(=O)c1ccccc1 | 5.1% | i | 18.4µM* | i | ? | 10.9%

High-throughput results from PubChem BioAssay.
